From PubChem BioAssay (EPA / NIEHS)
Results filed as inconclusive are left out. The source made the active and inactive calls. Rule for the calls, unless noted: active = hit-call score of the fitted dose curve at least 0.9, where 1 is the maximum; inconclusive = response in the unintended direction; inactive = score below 0.9.

Columns and labels:
[1] = test system: Sodium/Iodide Symporter (NIS), SLC5A5 (gene 6528); assay: CPHEA_Stoker_NIS_Inhibition_RAIU: CPHEA's Radioactive Iodide Uptake (RAIU) Assay for Sodium/Iodide Symporter (NIS) Inhibition, Stoker and Laws Labs (AID 2283841)
Procedure, shortened: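 HEK293T cells stably expressing human NIS (hNIS-HEK293T-EPA) were exposed to test chemicals at 0.001–100uM (0.5% final DMSO) with 125I at a final 329pM in HBSS/10mM HEPES pH 7.4. After 2 hours at room temperature and ice-cold washes, intracellular 125I was counted as CPM and normalized to DMSO wells.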

[2] = CPHEA_Stoker_NIS_Cytotoxicity: Cytotoxicity Assessment for CPHEA's Radioactive Iodide Uptake (RAIU) Assay for Sodium/Iodide Symporter (NIS) Inhibition, Stoker and Laws Labs (AID 2283897);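 for AC50: active means loss of ATP signal versus DMSO meaning cytotoxicity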
Procedure, shortened: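 hNIS-HEK293T-EPA human kidney cells were exposed for 2 hours at room temperature to test chemicals (0.001–100uM, 0.5% final DMSO) in HEPES-buffered HBSS, pH 7.4. Viability was read as ATP content by luciferase bioluminescence, loss of signal versus DMSO.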

[3] = CEETOX_H295R_11DCORT_noMTC: CeeTox H295R High-throughput Steroidogenesis Assay for 11-Deoxycortisol (11DCORT), maximum tolerated concentration (MTC) filtered results only (AID 2283911; active = hit-call score of the fitted dose curve at least 0.9, where 1 is the maximum; inactive = score below 0.9); settings: actives raise or lower the signal
Procedure, shortened: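 Forskolin-primed (10 uM, 48 h) H295R adrenal cells are dosed for 48 h at 0.1% DMSO; medium 11-deoxycortisol is quantified by LC-MS/MS against a 7-point standard curve, with activity fitted in both directions versus DMSO.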

[4] = CEETOX_H295R_OHPREG_noMTC: CeeTox H295R High-throughput Steroidogenesis Assay for OH-Pregnenolone (OHPREG), maximum tolerated concentration (MTC) filtered results only (AID 2283912; active = hit-call score of the fitted dose curve at least 0.9, where 1 is the maximum; inactive = score below 0.9); settings: actives raise or lower the signal
Procedure, shortened: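 Medium 17alpha-hydroxypregnenolone quantified by reverse-phase HPLC-MS/MS after 48 h chemical exposure of forskolin-prestimulated (10 uM, 48 h) H295R, 0.1% DMSO final. Fitting bidirectional relative to DMSO; no maximum-tolerated-concentration filtering applied.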

[5] = CEETOX_H295R_OHPROG_noMTC: CeeTox H295R High-throughput Steroidogenesis Assay for OH-Progesterone (OHPROG), maximum tolerated concentration (MTC) filtered results only (AID 2283914; active = hit-call score of the fitted dose curve at least 0.9, where 1 is the maximum; inactive = score below 0.9); settings: actives raise or lower the signal
Procedure, shortened: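 After 48 h forskolin (10 uM) prestimulation, H295R adrenal cells received test chemical in 0.1% DMSO for 48 h. Medium 17alpha-hydroxyprogesterone was MTBE-extracted and measured by HPLC-MS/MS; gain or loss relative to DMSO, no MTT-based MTC filtering.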

[6] = CEETOX_H295R_ANDR_noMTC: CeeTox H295R High-throughput Steroidogenesis Assay for Androstenedione (ANDR), maximum tolerated concentration (MTC) filtered results only (AID 2283915; active = hit-call score of the fitted dose curve at least 0.9, where 1 is the maximum; inactive = score below 0.9); settings: actives raise or lower the signal
Procedure, shortened: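 Androstenedione secreted into medium was measured by LC-MS/MS after MTBE extraction. Human adrenal H295R cells received 10 uM forskolin for 48 h before 48 h chemical exposure (0.1% DMSO). Gain or loss fitted against DMSO, including concentrations above the MTT-derived MTC.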

[7] = CEETOX_H295R_CORTISOL_noMTC: CeeTox H295R High-throughput Steroidogenesis Assay for Cortisol, maximum tolerated concentration (MTC) filtered results only (AID 2283916; active = hit-call score of the fitted dose curve at least 0.9, where 1 is the maximum; inactive = score below 0.9); settings: actives raise or lower the signal
Procedure, shortened: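 Cortisol secretion measured by LC-MS/MS after 48 h chemical treatment (final 0.1% DMSO) of forskolin-primed (10 uM, 48 h) H295R cells; gain or loss fitted relative to DMSO, without maximum-tolerated-concentration filtering.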

[8] = CEETOX_H295R_CORTIC_noMTC: CeeTox H295R High-throughput Steroidogenesis Assay for Corticosterone (CORTIC), maximum tolerated concentration (MTC) filtered results only (AID 2283917; active = hit-call score of the fitted dose curve at least 0.9, where 1 is the maximum; inactive = score below 0.9); settings: actives raise or lower the signal
Procedure, shortened: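 Human adrenal H295R cells were prestimulated 48 h with 10 uM forskolin, then exposed 48 h to chemical in 0.1% DMSO. Medium corticosterone was MTBE-extracted and quantified by HPLC-MS/MS; bidirectional fits versus DMSO, concentrations not MTC-filtered.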

For `CC(=O)[O][Hg][c]1ccccc1`, the AC50 [1] was 50 µM (active) and the AC50 [2] was 9.92 µM (active).

With `Cc1ccccc1C(=O)Nc1cccc(OC(C)C)c1` the outcome [1] was “inactive” and the outcome [2] was “inactive”.

In the case of `Fc1ccc(C2(Cn3cncn3)OC2c2ccccc2Cl)cc1` (centres undefined), the outcome [1] is reported as “inactive” and the outcome [2] is reported as “inactive”.

For `CC(C)(c1ccccc1)c1ccc(O)c(C(C)(C)c2ccccc2)c1`, the outcome [1] was “inactive” and the outcome [2] was “inactive”.

With `CCN1CCC2(CC1)COc1cc3c(cc12)N(C(=O)c1ccc(-c2ccc(-c4nnc(C)o4)cc2C)cc1)CC3` the AC50 [1] was 72.8 µM (active) and the AC50 [2] was 8.43 µM (active).

With `O=C/C=C/c1ccccc1` the outcome [1] was “inactive” and the outcome [2] was “inactive”.

For `NNC(=S)NN`, the outcome [1] was “inactive” and the outcome [2] was “inactive”.

In the case of `CCC1(c2ccc(N)cc2)CCC(=O)NC1=O` (centres undefined), the outcome [3] is reported as “inactive”, the outcome [4] is reported as “inactive” and the outcome [5] is reported as “inactive”. The outcome [6] was “inactive”, the outcome [7] was “inactive” and the outcome [8] was “inactive”.

In the case of `O=[N+]([O-])c1ccc(O)c([N+](=O)[O-])c1`, the outcome [1] is reported as “inactive” and the outcome [2] is reported as “inactive”.

For `O=C(O)C(F)(F)C(F)(F)C(F)(F)C(F)(F)C(F)(F)C(F)(F)F`, the outcome [1] was “inactive” and the outcome [2] was “inactive”.

With `CCOP(=S)(OCC)SCSP(=S)(OCC)OCC` the outcome [1] was “inactive” and the outcome [2] was “inactive”.

In the case of `Cn1sc(Cl)cc1=O`, the outcome [1] is reported as “inactive”, the outcome [2] is reported as “inactive” and the outcome [3] is reported as “inactive”. The outcome [4] was “inactive”, the outcome [5] was “inactive” and the outcome [7] was “inactive”. The outcome [8] was “inactive”.

With `[O-][Cl+2]([O-])O` the outcome [1] was “inactive” and the outcome [2] was “inactive”.

For `COP(=S)(OC)Oc1ccc(Sc2ccc(OP(=S)(OC)OC)cc2)cc1`, the outcome [1] was “inactive” and the outcome [2] was “inactive”.

In the case of `CCC(C)(C)c1ccc(O)c(C(C)(C)CC)c1`, the outcome [1] is reported as “inactive” and the AC50 [2] is reported as 9.92 µM (active).

In the case of `O=C(Nc1ccc2[nH]ccc2c1)c1cc2cc(F)ccc2n1Cc1cccc(F)c1`, the outcome [1] is reported as “inactive” and the outcome [2] is reported as “inactive”.

For `O=C(OC1CCCCC1)c1ccccc1C(=O)OC1CCCCC1`, the outcome [1] was “inactive”, the outcome [2] was “inactive” and the AC50 [3] was 2.24 µM (active). For the same molecule, the AC50 [4] was 2.11 µM (active), the AC50 [5] was 0.549 µM (active) and the outcome [7] was “inactive”. The outcome [8] was “inactive”.

In the case of `Clc1ccc(COC(Cn2ccnc2)c2ccc(Cl)cc2Cl)cc1` (centres undefined), the AC50 [1] is reported as 11.7 µM (active) and the AC50 [2] is reported as 72.6 µM (active).

For `c1cc[c]([Hg][c]2ccccc2)cc1`, the outcome [1] was “inactive”, the outcome [2] was “inactive” and the AC50 [3] was 53.6 µM (active). The AC50 [4] was 27.1 µM (active), the AC50 [5] was 32 µM (active) and the AC50 [6] was 50 µM (active). For the same molecule, the AC50 [7] was 36.9 µM (active) and the AC50 [8] was 76.1 µM (active).

With `CCOP(=S)(OCC)Oc1nc(Cl)c(Cl)cc1Cl` the outcome [1] was “inactive” and the outcome [2] was “inactive”.

For `C=C(C)C(=O)[O][Sn]([CH2]CCC)([CH2]CCC)[CH2]CCC`, the AC50 [1] was 5.24 µM (active) and the AC50 [2] was 1.25 µM (active).

For `ClC(Cl)=C(Cl)C(Cl)=C(Cl)Cl`, the outcome [3] was “inactive”, the outcome [4] was “inactive” and the outcome [5] was “inactive”. For the same molecule, the outcome [7] was “inactive” and the outcome [8] was “inactive”.

For `CCCCCCCCSC(=O)Oc1cc(Cl)nnc1-c1ccccc1`, the outcome [1] was “inactive” and the outcome [2] was “inactive”.
